Test results taken from ChEMBL document CHEMBL1157539, “Thousands of chemical starting points for antimalarial lead identification” (Nature, 2010).
Among all 13,000 compounds or so, fewer than 10 showed an effect of 50% or more. These entries were drawn from the full list.

tested on: Plasmodium falciparum; assay: GSK_TCMDC: Inhibition of Plasmodium falciparum 3D7 LDH activity, using an LDH reporter assay. Test compounds present at 2uM; type: functional, organism-based

SMILES | inhibition
COc1ccc(-c2ccc(NC(=O)c3ccccc3)cc2)cc1CN1CCCN(C)CC1 | 3%
C=CCn1c(=N)c(C(=O)NCc2ccc(F)cc2)cc2c(=O)n3cccc(C)c3nc21 | 0%
CC(C)(Oc1ccc(Cl)cc1)C(=O)NCCC1CCN(CCCCCNC(=O)/C=C/c2ccc(Cl)c(Cl)c2)CC1 | 0%
OC(CNCCCCCCNCC(O)c1ccc(Cl)c(Cl)c1)c1ccc(Cl)c(Cl)c1 (stereo not drawn) | 0%
Cc1cccc2nc(-c3ccc(-c4ccc(NC(=O)C(=O)c5cccn5C)cc4)cc3)[nH]c12 | 8%
C[C@H]1CN(Cc2cccc(-c3cc(CNC(=O)c4cccc(CC5CCN(C)CC5)c4)ccc3F)c2)CCN1C | 2%
Nc1c(I)cc(C(=O)Nc2ccc3nc4c(c(N)c3c2)CCCC4)cc1I | 2%
FC(F)(F)c1cccc(Nc2nc3nonc3nc2NC2C3CC4CC(C3)CC2C4)c1 (stereo not drawn) | 0%
COc1ccc2nccc([C@@H](O)CN3CCC(NCc4cc5cccc(O)c5[nH]4)CC3)c2c1 | 0%
Fc1ccc2[nH]c(-c3cccc(-c4cccc(CN5CCN(c6cnccn6)CC5)c4)c3)nc2c1 | 0%
O=C(Cc1ccccc1)NC(c1ccc(Cl)cc1)c1ccc2cccnc2c1O (stereo not drawn) | 0%
Cc1noc(C)c1-c1ccc2c(Nc3ccccc3C(C)(C)C)c(C(=O)NCc3ccccc3)cnc2c1 | 0%
Cc1cccc2nc(-c3ccc(-c4cccc(NC(=O)c5cncn5C)c4)s3)[nH]c12 | 0%
CC(C)CNCc1cccc(-c2cccc(CN(CCCN3CCN(C)CC3)C(=O)CCC3CCCC3)c2)c1 | 0%
Cc1cc(NC2CCN(CC3CCCCC3)C2)nc(Nc2ccc(Cl)cc2)n1 (stereo not drawn) | 0%
Cc1noc(C)c1-c1ccc2c(Nc3cccc4c3-c3ccccc3C4=O)c(C(=O)NCc3ccccc3I)cnc2c1 | 2%
CC(=O)Nc1ccc(OCCCCN(Cc2ccccc2C(F)(F)F)c2ccc(C#N)c(C(F)(F)F)c2)c(Cl)c1 | 0%
COc1ccc(-c2cccc(NC(=O)c3ccc(Cl)cc3)c2)cc1CN1CCNCC1 | 0%
COc1ccc2c(NN=Cc3ccc(F)cc3)ccnc2c1 | 0%
COc1ccc(C=NN=c2cc(C)[nH]c3ccccc23)cc1OC | 0%
COC(=O)c1cccc(CNCc2ccc(-c3cccc(-c4nc5cc(C(F)(F)F)ccc5[nH]4)c3)cc2)c1 | 6%
CCn1c(-c2nonc2N)nc2c(-c3ccccc3)ncc(OCCCCNCCc3ncc[nH]3)c21 | 0%

SMILES | inhibition
CCc1c[nH]c2c(N3CCCS3(=O)=O)cc(C(=O)N[C@@H](Cc3ccccc3)[C@H](O)CNC(C)(C)CCCC(C)C)cc12 | 0%
COc1ccc(C2CCC(NCCCCNC(=O)c3ccc(NC(=O)c4ccc(Cl)cc4)cc3)CC2)cc1 (stereo not drawn) | 0%
Cc1c(-c2ccc(C(=O)NC3CC(C)(C)NC(C)(C)C3)cc2)[nH]c2cc(Cl)c(Cl)cc12 | 0%
O=C(Nc1cccc(F)c1)c1ccc(C(=O)NC2CCN(CC3CCCCC3)CC2)cc1 | 0%
CC(C)NCc1ccc(-c2ccc(NC(=O)c3ccc(C#N)cc3)cc2)cc1 | 0%
FC(F)(F)c1ccc2[nH]c(-c3ccc(-c4cccc(CN5CCN(c6ccncc6)CC5)c4)cc3)nc2c1 | 2%
O=C(Nc1nc(-c2ccccn2)cc2ccccc12)c1cccc(Cl)c1 | 0%
NC(=O)C1CCN(Cc2cccc(-c3cccc(-c4nc5cc(F)ccc5[nH]4)c3)c2)CC1 | 3%
CC(C)(C)c1ccc(CNC(=O)c2ccc(CNC3CCC(N)CC3)s2)cc1 (stereo not drawn) | 4%
CC1(C)N=C(N)N=C(N)N1c1ccc(Cl)c(Cl)c1 | 0%
Cc1cc(=NN=Cc2ccccc2Cl)c2ccc(F)cc2[nH]1 | 0%
Cc1cc(CNCCCCCCCNCc2ccc(-c3ccccc3)cc2)ccc1O | 0%
Cc1cc(=NN=Cc2ccc(F)cc2)c2ccc(C(F)(F)F)cc2[nH]1 | 0%
COc1cc(C=NN=c2cc(C)[nH]c3ccccc23)cc(OC)c1OC | 0%
O=C(NCCc1ccccc1)N(Cc1ccccc1-c1ccc(CNC2CCCC2)cc1)C1CCN(Cc2ccccc2)CC1 | 1%
CCN(CC)CCN(Cc1ccc(-c2ccc(C(F)(F)F)cc2)cc1)C(=O)Cn1c(CCc2cccc(F)c2F)nc(=O)c2ccc(F)cc21 | 3%
COc1ccc(CNCc2ccc(F)cc2)cc1-c1ccc(OC)c(S(=O)(=O)NCCN2CCCC2)c1 | 5%
COc1ccc2c(N/N=C/c3cccc([N+](=O)[O-])c3)ccnc2c1 | 5%
CCCCN1CCN(CCCNc2c3ccccc3nc3ccccc23)CC1 | 0%
CON=Cc1ccn(-c2ccc(O)c3c2C[C@H]2C[C@H]4[C@H](N(C)C)C(O)=C(C(N)=O)C(=O)[C@@]4(O)C(O)=C2C3=O)c1 | 0%
CN(C)Cc1ccc(-c2ccc3c(Nc4ccc(Cl)cc4F)ccnc3c2)o1 | 0%
CN(C)c1ccc(-c2nc3cc(N)ccc3[nH]2)cc1 | 0%

SMILES | inhibition
Cc1cc(O)c(-c2cccc(Oc3ccc(Cl)cc3)c2)c(C)n1 | 0%
O=C(CNC(=O)c1ccc(O)cc1)Nc1ccc(-c2cccc(-c3nc4cc(C(F)(F)F)ccc4[nH]3)c2)cc1 | 3%
CCOc1cc[nH]c(=O)n1 | 5%
O=C(NCCCCN1CCC(c2ccc3c(c2OCCO)CCCC3)CC1)c1ccc2oc(-c3ccc(C(F)(F)F)cc3)cc2c1 | 4%
FC(F)(F)COc1ccc2ccccc2c1CCNCCCCNCCc1c(OCC(F)(F)F)ccc2ccccc12 | 0%
COc1ccc2nccc(N3CCC(CCNCc4cc5c(cn4)OCCO5)CC3)c2n1 | 7%
Cc1c2ccc(N(C)c3ccnc(Nc4ccc5c(c4)nc(NC(C)C)n5C)n3)cc2nn1C | 0%
COc1ccc(CNC(=O)Nc2cccc(-c3csc(NC(=N)N)n3)c2)cc1 | 1%
O=C(C=Cc1ccc(Cl)c(Cl)c1)NCCCCCN1CCC(CCNC(=O)/C=C/c2ccccc2)CC1 | 0%
CCN(CC)CCN(Cc1ccc(-c2ccc(C(F)(F)F)cc2)cc1)C(=O)Cn1c(CCc2ccc(F)cc2)nc(=O)c2ccccc21 | 0%
Cn1cccc1C(=O)C(=O)Nc1cccc(-c2ccc(-c3nc4cc(C(F)(F)F)ccc4[nH]3)cc2)c1 | 0%
CC(=O)Nc1ccc(C(=O)Nc2cccc(-c3cccc(-c4nc5cc(F)ccc5[nH]4)c3)c2)cn1 | 1%
Nc1ncc(-c2ccc3nccc(-c4ccncc4)c3c2)cc1S(=O)(=O)N1CCCCC1 | 3%
Cc1cc(NCC(c2ccccc2)c2ccccc2)nc(NCC2CCCCC2)n1 | 3%
N#Cc1cccc(C(=O)Nc2ccc(-c3ccc(CN4CCCC4)cc3)cc2)c1 | 0%
Cc1[nH]c(C)c(-c2ccc(OCc3cc(F)cc(F)c3)nc2)c(=O)c1Cl | 0%
CC(=O)Nc1ccc(CCNC(C)Cc2ccc(C(=O)Nc3ccc(CC(C)NCCc4cccc(Cl)c4)cc3)cc2)cc1 (stereo not drawn) | 0%
c1cc(-c2ccc(CNCCCN3CCOCC3)cc2)cc(-c2nc3ccccc3[nH]2)c1 | 0%
Clc1ccccc1C=NN=c1cc[nH]c2ccccc12 | 0%
O=C1CCCN1CCCNCc1ccc(-c2ccc(-c3nc4cc(F)ccc4[nH]3)cc2)cc1 | 0%
Cc1[nH]c(C)c(-c2ccc(C#Cc3ccc(F)cc3F)cc2)c(=O)c1Br | 0%
COc1ccc(OC)c(-c2ccc(=O)n(CC(=O)Nc3cccc4ccccc34)n2)c1 | 3%

SMILES | inhibition
CC(C)(C)c1ccc(CNC(=O)/C=C/c2ccc(-c3nc4cc(C(C)(C)C)ccc4[nH]3)cc2)cc1 | 0%
CN(C)CCCN1CCN(Cc2ccc(-c3ccc(-c4nc5ccccc5[nH]4)s3)cc2)CC1 | 4%
CC(C)Nc1nc(NCCc2c[nH]cn2)nc(Nc2ccc(Oc3ccccc3)cc2)n1 | 1%
CN1CCC(NC(=O)c2cc(Oc3ccc4c(c3)CCN4C(=O)Nc3cccc(C(F)(F)F)c3)ccn2)CC1 | 0%
FC(F)(F)COc1c(CCNCCCCNCCc2ccc3ccccc3c2OCC(F)(F)F)ccc2ccccc12 | 0%
CN(CCN)Cc1cccc(-c2cccc(-c3nc4cc(C(F)(F)F)ccc4[nH]3)c2)c1 | 0%
CC(C)CCCC(C)NC[C@@H](O)[C@H](Cc1ccccc1)NC(=O)c1cc(N2CCCC2=O)cc(N(c2ccccc2)S(C)(=O)=O)c1 (stereo partly drawn) | 0%
ON=C(c1nc2ccccc2[nH]1)c1nc2ccccc2[nH]1 | 6%
O=S(=O)(NCCN1CCCC1)c1cccc(-c2ccc(CNCc3ccsc3)cc2)c1 | 6%
COc1cccc(CCc2nc3c(N4CCC(Cc5ccccc5)CC4)cccc3n2CC2CNCCO2)c1 (stereo not drawn) | 4%
CCN(CC)CCN(Cc1ccc(-c2ccc(C(F)(F)F)cc2)cc1)C(=O)Cn1c(CCc2ccc(F)c(C#N)c2)nc(=O)c2ccccc21 | 0%
CCc1c(CCNCCCCCCNCCc2ccc(Br)cc2)ccc(O)c1O | 0%
Nc1c2c(nc3ccc(Oc4ccc(Cl)cc4)cc13)CCCC2 | 0%
Cc1cc(N[C@@H](Cc2ccccc2)C(=O)NCc2cccs2)nc(NCCc2ccccn2)n1 | 0%
COc1cc(C=CC(=O)N2CCC(CCN3CCC(c4c[nH]c5ccccc45)CC3)CC2)cc(OC)c1 | 0%
COc1cc2nc(N3CCC(CNC(=O)c4ccc(NC(=O)c5ccc(Cl)cc5)cc4)CC3)nc(N)c2cc1OC | 0%
CCNC1=NC2=C(CC(C(C)(C)C)CC2)C2(CCC(C(C)(C)C)CC2)S1 (stereo not drawn) | 4%
Cc1ccc(Cc2c[nH]c(NCCSCc3ccc(CN4CCOCC4)o3)nc2=O)cn1 | 0%
Cc1cc(-c2c[nH]c3ncc(-c4cccc5ncccc45)cc23)ccc1C(=O)O | 0%
Cc1cccc2nc(-c3ccc(-c4ccc(CN5CCCCC5)cc4)cc3)[nH]c12 | 0%
Cc1cc(I)ccc1Nc1nc2nonc2nc1Nc1ccc(I)cc1C | 0%
CS(=O)(=O)c1ccc(CNCc2ccc(-c3cccc(-c4nc5cc(C(F)(F)F)ccc5[nH]4)c3)cc2)cc1 | 8%
